In article PMC6212790, “How bacterial xenogeneic silencer rok distinguishes foreign from self DNA in its resident genome”:
Over roughly 33,000 sequences, “e-score” has its median near -0.038; the highest 2% begin near 0.33. Only a selection was taken, and the highest values are over-represented in it overall.

The sequences below were run against T1, GST-Rok-C97-191 (Bacillus subtilis subsp. subtilis str. …, UniProt O34857 97-191) (assay: protein binding microarray; Rok is a gene silencer of Bacillus subtilis; high values mean tight binding). Conditions: protein: recombinant; tags: GST (pTH5325, pDEST15-Magic modified); dsDNA, one strand shown.
T1 sequence: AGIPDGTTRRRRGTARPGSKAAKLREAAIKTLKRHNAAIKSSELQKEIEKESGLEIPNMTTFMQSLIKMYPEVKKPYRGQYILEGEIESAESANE
Outline: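 Each has a 25-mer constant primer and a 35-mer variable part from a de Bruijn sequence of order 10, covering every non-palindromic 8-mer at least 32 times (palindromic 16). Preference for each 8-mer is given as a rank-based, unitless enrichment score (E-score). Its range runs from 0.5 (most favored) to −0.5 (most disfavored).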
With AACATGTA the binding signal was 0.237 E-score.
In the case of CGGTAGAC, the binding signal is reported as -0.0972 E-score.
ATTCGCGG showed a binding signal of -0.0504 E-score.
Sequence AGCGCCGG has a binding signal of -0.146 E-score.
Sequence AATGTAAT has a binding signal of 0.398 E-score.
With CAAAATCG the binding signal was 0.0988 E-score.
AGTCAAGG was tested, and the binding signal was -0.145 E-score.
AAACTACG was tested, and the binding signal was 0.387 E-score.
In the case of GCTCGTCA, the binding signal is reported as -0.151 E-score.
With GAAATGTC the binding signal was 0.165 E-score.
In the case of CGACAACC, the binding signal is reported as -0.054 E-score.
In the case of CCACTCTC, the binding signal is reported as -0.129 E-score.
CTAAGTTA gave a binding signal of 0.291 E-score.
Sequence GGTAATCA has a binding signal of -0.186 E-score.
In the case of TAACCGTA, the binding signal is reported as 0.169 E-score.
Sequence ACTCATCT has a binding signal of -0.0629 E-score.
In the case of ATCTACCA, the binding signal is reported as 0.469 E-score.
CGTTTCGA showed a binding signal of -0.111 E-score.
Sequence TCTACTCA has a binding signal of 0.188 E-score.
In the case of GGTAAAGA, the binding signal is reported as 0.177 E-score.
TCATTCCA gave a binding signal of -0.0328 E-score.
AACTACCG gave a binding signal of 0.41 E-score.
Sequence AACTAGCG has a binding signal of 0.256 E-score.
ATTAATTA showed a binding signal of 0.391 E-score.
Sequence ATTACTAG has a binding signal of 0.392 E-score.
AGGTCCTC showed a binding signal of -0.0779 E-score.
CTTAACTA showed a binding signal of 0.273 E-score.
ACAGTCCC was tested, and the binding signal was -0.126 E-score.
AAATAGTT was tested, and the binding signal was 0.406 E-score.
GGTAGGAA was tested, and the binding signal was 0.247 E-score.
TACTATAA gave a binding signal of 0.408 E-score.
AAGACCGG was tested, and the binding signal was -0.0043 E-score.
CGAACTAG gave a binding signal of 0.299 E-score.
For CTAATTTA, the binding signal was 0.305 E-score.
In the case of GACTTGGC, the binding signal is reported as -0.0709 E-score.
Sequence AAGTACAA has a binding signal of 0.349 E-score.
For CTGACATA, the binding signal was -0.188 E-score.
TTATATAA was tested, and the binding signal was 0.384 E-score.
For CACGGAAG, the binding signal was 0.00148 E-score.
With AATATTAC the binding signal was 0.284 E-score.
GATAGTAA gave a binding signal of 0.367 E-score.
GTTAACGA showed a binding signal of 0.0428 E-score.
With AGTTTCCG the binding signal was 0.112 E-score.
CGCTTTCC gave a binding signal of -0.13 E-score.
In the case of AAATCTAA, the binding signal is reported as 0.202 E-score.
For ATACCACG, the binding signal was 0.0833 E-score.
AACTACGC gave a binding signal of 0.126 E-score.
With AGGCCGGA the binding signal was -0.102 E-score.
GCGGACGA was tested, and the binding signal was -0.188 E-score.
CTCCATAA showed a binding signal of -0.175 E-score.
Work on ATGGGGCC yielded a binding signal of -0.169 E-score.
Sequence ACTAGTAT has a binding signal of 0.409 E-score.
For AGTAATCG, the binding signal was 0.0918 E-score.
Work on AGTATTTA yielded a binding signal of 0.301 E-score.
ATAGAAAT showed a binding signal of 0.381 E-score.
GAAGCTGA gave a binding signal of 0.014 E-score.
With GTTTTGCA the binding signal was 0.0567 E-score.
CGAGTGTC gave a binding signal of -0.0337 E-score.
For AGCTACTG, the binding signal was 0.233 E-score.
For CCGTTCTA, the binding signal was 0.108 E-score.
GTTAGAAC gave a binding signal of 0.125 E-score.
For ATAGTAAT, the binding signal was 0.396 E-score.
With CTATTTAA the binding signal was 0.14 E-score.
Work on ACTACTGA yielded a binding signal of 0.269 E-score.
AGTACAAG showed a binding signal of 0.247 E-score.
In the case of AGACTACC, the binding signal is reported as 0.268 E-score.
Work on TAATTCCA yielded a binding signal of 0.207 E-score.
In the case of AAAACTAC, the binding signal is reported as 0.433 E-score.
With ATATAGCA the binding signal was 0.3 E-score.
In the case of ACGGGGAA, the binding signal is reported as 0.0307 E-score.
In the case of CGCGGTAG, the binding signal is reported as 0.00539 E-score.
For AATATTGG, the binding signal was -0.0277 E-score.
TACCTAAA showed a binding signal of 0.369 E-score.
Sequence AAATTACA has a binding signal of 0.325 E-score.
Sequence AGTCAGCA has a binding signal of -0.0559 E-score.
With GAGCTGCC the binding signal was 0.0253 E-score.
Sequence ATTACCAA has a binding signal of 0.333 E-score.
TAGTAGGA showed a binding signal of 0.252 E-score.
With CGAGAAGA the binding signal was -0.0403 E-score.
CGAATTAG was tested, and the binding signal was 0.279 E-score.
AAAGATAC gave a binding signal of 0.0421 E-score.
Work on ATACACAT yielded a binding signal of 0.214 E-score.
For AGCGGTAT, the binding signal was 0.237 E-score.
For ACCGGTAA, the binding signal was 0.192 E-score.
With ACCCTTAT the binding signal was 0.126 E-score.
TACTTACA showed a binding signal of 0.31 E-score.
Work on CATGTCAA yielded a binding signal of -0.0291 E-score.
In the case of AAATTCTT, the binding signal is reported as 0.105 E-score.
CTTTTGTA showed a binding signal of 0.241 E-score.
ATAATTTG was tested, and the binding signal was 0.344 E-score.
Sequence AGCGTACC has a binding signal of -0.188 E-score.
With AAGACCAA the binding signal was -0.0146 E-score.
For AGACCACG, the binding signal was -0.138 E-score.
ATAACTAT showed a binding signal of 0.383 E-score.
For TACATCTA, the binding signal was 0.369 E-score.
GTATCGTA gave a binding signal of 0.268 E-score.
Sequence TACCGGAA has a binding signal of -0.0058 E-score.
For ATTTTTCG, the binding signal was 0.181 E-score.
Work on CTATTACC yielded a binding signal of 0.312 E-score.
For GGGTAGAA, the binding signal was 0.384 E-score.
TCCACTCA showed a binding signal of -0.127 E-score.
For CATATATG, the binding signal was 0.306 E-score.
Work on GCGTCCGA yielded a binding signal of -0.026 E-score.
AATATACC gave a binding signal of 0.353 E-score.
Sequence ATATAAAG has a binding signal of 0.135 E-score.
For CTATATTA, the binding signal was 0.355 E-score.
Work on GAATAAAA yielded a binding signal of 0.119 E-score.
AAGATATG showed a binding signal of 0.117 E-score.
Sequence ATTGCTGG has a binding signal of 0.137 E-score.
Sequence AATCGACC has a binding signal of -0.0453 E-score.
Sequence AGTACAAA has a binding signal of 0.342 E-score.
Work on GGTATAAA yielded a binding signal of 0.352 E-score.
ATATACCC was tested, and the binding signal was 0.127 E-score.
Work on AGCTACTA yielded a binding signal of 0.378 E-score.
Sequence TACTAAAA has a binding signal of 0.421 E-score.
Sequence AAAACTGT has a binding signal of 0.0809 E-score.
GCCTTCGC was tested, and the binding signal was -0.0744 E-score.
For ACACTAGA, the binding signal was 0.179 E-score.
With GTAAACTA the binding signal was 0.364 E-score.
For ACTAGTAA, the binding signal was 0.423 E-score.
GATCTACA gave a binding signal of 0.29 E-score.
AATCTGTG was tested, and the binding signal was -0.0756 E-score.
AGTCTTGC was tested, and the binding signal was 0.0754 E-score.
AATAACCG gave a binding signal of 0.184 E-score.
For GATCCGAC, the binding signal was -0.0267 E-score.
AGAACGCC showed a binding signal of 0.0453 E-score.
Sequence CAGTTATG has a binding signal of 0.0833 E-score.
GTGCTATA showed a binding signal of 0.202 E-score.
For CGATATAG, the binding signal was 0.238 E-score.
With ATGTAATA the binding signal was 0.32 E-score.
In the case of GATGCAGC, the binding signal is reported as -0.0978 E-score.
For CACTTATA, the binding signal was 0.281 E-score.
Sequence GATTGTAA has a binding signal of 0.0411 E-score.
ACGTGAGC was tested, and the binding signal was -0.0668 E-score.
ACTATTAC gave a binding signal of 0.4 E-score.
For CTACTACC, the binding signal was 0.363 E-score.
AAATTTGA was tested, and the binding signal was 0.0368 E-score.
GGTATACA gave a binding signal of 0.15 E-score.
CGTTTCAG gave a binding signal of -0.0327 E-score.
In the case of AAGTGACT, the binding signal is reported as -0.0548 E-score.
AATCTAGA showed a binding signal of 0.331 E-score.
ATGTACCC showed a binding signal of 0.0999 E-score.
Sequence CCTTTTCC has a binding signal of -0.198 E-score.
ATAGTAAG showed a binding signal of 0.278 E-score.
AGTTGCCA showed a binding signal of 0.0801 E-score.
Sequence AAGGTAGG has a binding signal of -0.00436 E-score.
Sequence ATCTGTAA has a binding signal of 0.106 E-score.
For ACATGCGG, the binding signal was 0.0405 E-score.
With ACGCCAAA the binding signal was -0.128 E-score.
For AGATATAC, the binding signal was 0.221 E-score.
Sequence GTACCCAA has a binding signal of -0.0765 E-score.
With GGAATGCA the binding signal was -0.0343 E-score.
ACAAGGGC showed a binding signal of -0.198 E-score.
Work on AAACTCTT yielded a binding signal of 0.063 E-score.
AGAACTGG gave a binding signal of -0.0864 E-score.
CAAGACTA showed a binding signal of 0.186 E-score.
For GCCGAATA, the binding signal was 0.0948 E-score.
Work on GCGTGAGA yielded a binding signal of -0.00817 E-score.
For GGTATCTA, the binding signal was 0.23 E-score.
GAATAAAC was tested, and the binding signal was 0.0598 E-score.
In the case of ATTTTCTC, the binding signal is reported as 0.255 E-score.
With GAAAACTC the binding signal was -0.0271 E-score.
Sequence GAAAGCTC has a binding signal of -0.157 E-score.
AACAATGA was tested, and the binding signal was 0.0026 E-score.
ACTTTTGA showed a binding signal of 0.0573 E-score.
GGACTATA showed a binding signal of 0.0884 E-score.
CATAAAGC was tested, and the binding signal was -0.119 E-score.
Sequence AGCAATGA has a binding signal of -0.189 E-score.
In the case of AACCAAAA, the binding signal is reported as 0.0375 E-score.
ATATTTAG was tested, and the binding signal was 0.201 E-score.
With ATTCTATA the binding signal was 0.224 E-score.
CTATGGTA showed a binding signal of 0.211 E-score.
AGTAGTAA was tested, and the binding signal was 0.404 E-score.
Sequence GGACGGAA has a binding signal of -0.113 E-score.
AAGAGAGC gave a binding signal of -0.136 E-score.
